SW480 rerep: induces DNA re-replication in SW480 colon adenocarcinoma cells. Potency, µM (series often up to 46.1 µM), for inactives: top-dose re-replication activation, usual class: activators. SW480 DNA re-replication, Hoechst DNA content imaging, 48 h. actives 1.8% (n = 340,000). AID 624297; also: % of control where 0% means no effect; nearly all actives have a fitted effect of over 55% in size
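Quantitative HTS format with DMSO vehicle controls; 48 hr drug incubation at 37 C, then 40 min Hoechst staining and scanning imager measurement at 405 nm excitation.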
KB-V1 MDR tox: kills drug-selected multidrug resistant KB-V1 cells | KB-V1 MDR cells viability, CellTiter-Glo, 72 h | actives 3.4% (n = 400,000) | AID 1347076 | Potency, µM (top dose mostly 46.1 µM), most hits filed as cytotoxic; also: % is scaled to controls: 0 for no effect and ±100 for the full control effect; nearly all actives have a fitted effect of over 60% in size
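Drug-selected KB-V1 cells, grown in DMEM lacking phenol red with 10% FBS, receive compound titrations; after three days at 37 degrees C, surviving cell ATP is quantified by CellTiter-Glo luminescence and responses normalized and curve-fitted.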
HT1080NT lethal: kills 2HG-producing HT-1080-NT fibrosarcoma cells; HT-1080-NT fibrosarcoma viability, CellTiter-Glo ATP luminescence, 48 h; Potency, µM (doses to about 46.1 µM), without a hit: at the top dose activity, negative = less viability, usual class: cytotoxic; actives 1.6% (n = 360,000); AID 686970;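 also: NT is the 2HG producing partner of a matched IDH1 knockdown line; 0% = DMSO-treated cells and -100% = media-only wells without cells; nearly all actives have a fitted effect of over 55% in size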
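Viability by CellTiter-Glo luminescence after 48 h compound exposure at 37C of HT-1080-NT cells (750/well, RPMI, 5% FBS). % activity scaled between DMSO wells and medium-only wells, then curve-fitted and categorized by curve class.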
KB-3-1 cytotox: kills parental KB-3-1 adenocarcinoma cells; AID 1347075; actives 1.4% (n = 400,000); Potency, µM (series often up to 46.1 µM), usual class: cytotoxic; KB-3-1 viability, CellTiter-Glo ATP luminescence, 72 h; also: % is scaled to controls: 0 for no effect and ±100 for the full control effect; nearly all actives have a fitted effect of over 60% in size
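KB-3-1 parental drug-naive adenocarcinoma cells in DMEM/10% FBS, incubated 72 h at 37 C with pin-transferred compounds across a concentration series. Viability by CellTiter-Glo luminescence; concentration-response curves fitted after normalization.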
HT1080 IDH1KD tx: kills HT-1080 cells with IDH1 knockdown. actives 2% (n = 360,000). HT-1080 IDH1 knockdown viability, ATP luminescence, 48 h. Potency, µM (highest dose often 46.1 µM), inactives show top-dose activity, negative = toxicity, hits mostly cytotoxic;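 also: 0% = DMSO wells and -100% = cell-free medium wells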
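Using the IDH1-knockdown HT-1080 line run in the same batch and compound series as the NT line, viability after 48 h at 37 °C was determined by CellTiter-Glo luminescence and expressed as % activity.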
MCF10A rerep: induces DNA re-replication in MCF 10a normal breast cells | MCF 10A DNA re-replication, Hoechst nuclear intensity, 48 h | Potency, µM (highest dose often 46.1 µM), for inactives: at the highest dose activity, positive = re-replication, most hits filed as activators | actives 2.9% (n = 350,000) | AID 624296; also: % of control where 0% means no effect; nearly all actives have a fitted effect of over 50% in size
An asterisk follows results filed as active; i = inactive; ? = inconclusive; . = no result shown; ! = not active in a repeat. The list is not random: actives were taken first. Their share in the collection is about 8%. Calls follow the shape of the dose curve; as a rule, active = well fitted curve in the direction sought with a large enough effect; inconclusive = small, poorly fitted or top-dose-only effect, or another doubt; inactive = no such curve, though single readings can be large; an effect the other way counts as inactive or inconclusive. Potency is read from the fitted curve at half-maximal effect.

SMILES	SW480 rerep	KB-V1 MDR tox	HT1080NT lethal	KB-3-1 cytotox	HT1080 IDH1KD tx	MCF10A rerep
COc1ccc(Cl)cc1NC(=O)Cc1ccc(NC(=O)N2CCCCc3ccccc32)cc1	.	i	.	i	.	.
CCC(=O)N1CCc2cc(S(=O)(=O)NC(C(=O)NCCc3ccc(OC)c(OC)c3)C(C)C)ccc21 (stereo not drawn)	.	i	.	i	.	.
O=C(C[n+]1ccccc1Cl)c1ccc2ccccc2c1	.	i	.	i	.	.
COc1cccc(C(c2sc3nc(-c4ccco4)nn3c2O)N2CCC(O)CC2)c1 (stereo not drawn)	.	i	.	i	.	.
Cc1cc(C)c2c(N)c(C(=O)NN)sc2n1	?	i	-8.7%	i	-1.6%	?
O=C(COc1ccccc1)Nc1ccccc1C(=O)OCc1cc(=O)n2nc(C3CC3)sc2n1	.	i	.	i	.	.
ClC(=C\c1ccccc1)/C=N/N1CCN(c2ccccn2)CC1	1.9%	18.4µM*	4.2%	i	8.3%	11.5%
CN(CC(=O)NCc1cccnc1)S(=O)(=O)c1ccc(F)cc1	-5.7%	i	8.9%	i	18.4%	0.6%
C[C@@H]1C(c2ccccc2)=NN(c2ccc(Br)cc2)[C@H]1C(=O)N1CCOC1=O	?	i	-11.7%	?	?	14.6µM*
CCOC(=O)c1ccc(N2C(=O)c3n[nH]c(-c4ccco4)c3C2c2cccc(O)c2)cc1 (stereo not drawn)	.	i	.	i	.	.
N=c1c2c(n(Cc3ccc(Cl)cc3)c3c1CCC3)CCC2	-1.2%	i	5.01µM*	i	7.08µM*	5.1%
Cc1ccc(OCC(=O)OCc2cc(=O)n3nc(C4CCCCC4)sc3n2)cc1C	.	i	.	i	.	.
COc1ccc(N2CCN(C(=O)c3ccc(S(=O)(=O)N4CCCC4)cc3)CC2)cc1	-4.5%	i	1.5%	i	9.9%	-3.9%
COc1ccc(NC(=O)c2c(F)cccc2F)cc1S(=O)(=O)Nc1ccc(Br)cc1	?	10.3µM*	-0.6%	i	-19.1%	?
Cc1cccc(OCCC(=O)OC(C)C(=O)Nc2ccc(Cl)cn2)c1 (stereo not drawn)	-12.8%	i	3.5%	i	2.1%	-2.0%
Cc1c(C(=O)OCCOc2ccccc2)[nH]c2c1C(=O)CC(c1ccc(C(C)(C)C)cc1)C2 (stereo not drawn)	.	i	.	i	.	.
COc1ccc(C(=O)Oc2cc(-c3ccc(OC)c(OC)c3)cc(=O)c3c(C)oc(C)c23)cc1	.	i	.	i	.	.
Cc1ccc(Cl)cc1NC(=O)C1CCN(S(=O)(=O)c2cccc3nonc23)CC1	.	i	.	i	.	.
O=C(c1cccc(S(=O)(=O)N2CCc3ccccc3C2)c1)N1CCN(c2ccc(O)cc2)CC1	?	13µM*	-9.6%	?	-20.2%	?
Cc1ccc(S(=O)(=O)NCC(=O)N(c2ccccc2)C(C(=O)NCc2ccccc2)c2ccco2)cc1 (stereo not drawn)	19.2%	2.31µM*	-1.9%	i	-3.9%	23.7%
COc1cc2c(NC3CCN(C)CC3)nc(N3CCCN(C)CC3)nc2cc1OCCN(C)CCN(C)C	.	i	.	i	.	.
COc1cccc(/C=N/NC(=O)c2c(C)nc3ccc(Cl)cn23)c1O	0.259µM*	?	-29.4%	?	?	?
COc1ccc(CNCC(O)(c2ccc(F)cc2)c2ccc(F)cc2)cc1OC	12.1%	i	?	?	?	16.6%
CC(C(c1ccc2c(c1)OCO2)c1c(N)n(C)c(=O)n(C)c1=O)[N+](=O)[O-] (stereo not drawn)	?	?	-15.7%	i	0.2%	11.6µM*
O=C(COc1ccccc1-c1ccccc1)N/N=C/c1ccc2ccccc2c1	1.3µM*	?	?	1.3µM*	1.16µM*	?
SMILES	SW480 rerep	KB-V1 MDR tox	HT1080NT lethal	KB-3-1 cytotox	HT1080 IDH1KD tx	MCF10A rerep
CC(=O)c1cccc(NC(=O)c2cc3sc(Cl)cc3n2C)c1	.	i	.	i	.	.
O=C(Nc1ccc(Br)c(C(F)(F)F)c1)c1ccc(C(F)(F)F)cc1	?	?	20.6µM*	?	13µM*	14.6µM*
CCCCCCNC(=O)c1cn(CC)c2cc(N3CCN(C)CC3)c(F)cc2c1=O	?	i	16.4µM*	i	?	?
O=C(Nc1ccccc1)c1cccc(NC(=O)c2ccco2)c1	-13.8%	?	-9.6%	i	1.9%	-4.8%
CCc1nc(N2CCC(C)CC2)c2oc3ccccc3c2n1	?	9.2µM*	?	i	?	18.4µM*
CC(C)C[C@H]1CNC(=S)N1C[C@H]1CCCN1C[C@H](CC(C)C)N1C[C@H](Cc2ccc(O)cc2)N(CC2CCCCC2)C1=S	.	16.4µM*	18.4µM*	?	20.6µM*	.
COC(=O)C1=C(O)/C(=C\c2ccc(OCC(=O)Nc3ccc(OC)cc3)cc2)N=C1C	14.6µM*	?	2.3%	i	0.9%	?
CS(=O)(=O)N1CCCC(C(=O)NC2CCCCCCC2)C1 (stereo not drawn)	13.4%	?	0.0%	i	0.0%	23.1µM*
O=C(CSc1n[nH]c(-c2ccccc2)n1)NCCCc1ccccc1	.	i	.	i	.	.
Cn1nc(-c2ccc(F)cc2)nc2c(=O)n(C)c(=O)nc1-2	.	5.17µM*	.	2.91µM*	.	.
CC(=O)NC(=S)Nc1cccc2c(C)cc(C)nc12	12.5%	?	3.1%	i	0.3%	-0.3%
Cc1ccc(OCCNC(=O)c2cccc(S(=O)(=O)NCc3ccccc3)c2)cc1	6.51µM*	8.2µM*	?	4.61µM*	7.31µM*	6.51µM*
CCOc1ccc(NC(=O)c2cnn3c2NC(c2cccc(OC)c2)=CC3c2ccccc2)cc1 (stereo not drawn)	.	i	.	i	.	.
O=C(O)c1[nH]c2ccc([N+](=O)[O-])cc2c1-c1ccccc1	-4.1%	i	-11.9%	i	-4.7%	0.9%
NNc1nnc2c3cc(F)ccc3n(CCc3ccccc3)c2n1	4.11µM*	?	?	23.1µM*	?	?
O=C1Nc2c(c(=O)[nH]c(=O)n2-c2ccc(Cl)cc2)C1(NS(=O)(=O)c1ccccc1)C(F)(F)F (stereo not drawn)	.	?	.	i	.	.
